In the supplement of paper PMC4466140:

Experiments:
Experiment in all cases: SPOT peptide array binding signal intensity (averaged, normalized) (arbitrary units (background-subtracted, floor 0; scale differs between SH3 domains)); higher = stronger binding of the SH3 domain to the peptide
AgAbp1 = biological target: AgAbp1
Outline: (§1)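 To measure binding, SH3 domains from four yeast species were fused to GST, expressed in E. coli BL21(DE3) and purified on glutathione Sepharose. Each domain was incubated at 10 μg/ml overnight at 4°C on cellulose membranes with synthetic 15-mer peptides whose cysteines were replaced by serines. Anti-GST antibody, an HRP anti-mouse secondary and luminol were used for detection, and images were quantified with Genespotter. Reported binding signal is normalized, background-subtracted spot intensity averaged over replicates, in arbitrary units that differ between domains.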

AgBbc1 = biological target: AgBbc1
Outline: as §1

AgBem1-D1 = biological target: AgBem1-D1
Outline: as §1

AgBzz1-D1 = biological target: AgBzz1-D1
Outline: as §1

AgBzz1-D2 = biological target: AgBzz1-D2
Outline: as §1

AgCyk3 = biological target: AgCyk3
Outline: as §1

AgFus1 = biological target: AgFus1
Outline: as §1

AgHof1 = biological target: AgHof1
Outline: as §1

AgHse1 = biological target: AgHse1
Outline: as §1

AgLsb1 = biological target: AgLsb1
Outline: as §1

AgLsb4 = biological target: AgLsb4
Outline: as §1

AgMyo5 = biological target: AgMyo5
Outline: as §1

AgNbp2 = biological target: AgNbp2
Outline: as §1

AgRvs167 = biological target: AgRvs167
Outline: as §1

AgSho1 = biological target: AgSho1
Outline: as §1

AgSla1-D1-D2 = biological target: AgSla1-D1-D2
Outline: as §1

AgSla1-D3 = biological target: AgSla1-D3
Outline: as §1

CaAbp1-D1 = biological target: CaAbp1-D1
Outline: as §1

CaAbp1-D2 = biological target: CaAbp1-D2
Outline: as §1

CaBbc1 = biological target: CaBbc1
Outline: as §1

CaBem1-D1 = biological target: CaBem1-D1
Outline: as §1

CaBzz1-D1 = biological target: CaBzz1-D1
Outline: as §1

CaBzz1-D2 = biological target: CaBzz1-D2
Outline: as §1

CaCyk3 = biological target: CaCyk3
Outline: as §1

CaFus1 = biological target: CaFus1
Outline: as §1

CaHof1 = biological target: CaHof1
Outline: as §1

CaHse1 = biological target: CaHse1
Outline: as §1

CaLsb1 = biological target: CaLsb1
Outline: as §1

CaLsb4 = biological target: CaLsb4
Outline: as §1

CaMyo5 = biological target: CaMyo5
Outline: as §1

CaNbp2 = biological target: CaNbp2
Outline: as §1

CaRvs167 = biological target: CaRvs167
Outline: as §1

CaRvs167-3 = biological target: CaRvs167-3
Outline: as §1

CaSho1 = biological target: CaSho1
Outline: as §1

CaSla1-D1-D2 = biological target: CaSla1-D1-D2
Outline: as §1

CaSla1-D3 = biological target: CaSla1-D3
Outline: as §1

ScAbp1 = biological target: ScAbp1
Outline: as §1

ScBbc1 = biological target: ScBbc1
Outline: as §1

ScBem1-D1 = biological target: ScBem1-D1
Outline: as §1

ScBzz1-D1 = biological target: ScBzz1-D1
Outline: as §1

ScBzz1-D2 = biological target: ScBzz1-D2
Outline: as §1

ScCyk3 = biological target: ScCyk3
Outline: as §1

ScFus1 = biological target: ScFus1
Outline: as §1

ScHof1 = biological target: ScHof1
Outline: as §1

ScHse1 = biological target: ScHse1
Outline: as §1

ScLsb1 = biological target: ScLsb1
Outline: as §1

ScLsb2 = biological target: ScLsb2
Outline: as §1

ScLsb3 = biological target: ScLsb3
Outline: as §1

ScLsb4 = biological target: ScLsb4
Outline: as §1

ScMyo3 = biological target: ScMyo3
Outline: as §1

ScMyo5 = biological target: ScMyo5
Outline: as §1

ScNbp2 = biological target: ScNbp2
Outline: as §1

ScPex13 = biological target: ScPex13
Outline: as §1

ScRvs167 = biological target: ScRvs167
Outline: as §1

ScSho1 = biological target: ScSho1
Outline: as §1

ScSla1-D1-D2 = biological target: ScSla1-D1-D2
Outline: as §1

ScSla1-D3 = biological target: ScSla1-D3
Outline: as §1

SpAbp1-D1 = biological target: SpAbp1-D1
Outline: as §1

SpBbc1 = biological target: SpBbc1
Outline: as §1

SpBzz1-D1 = biological target: SpBzz1-D1
Outline: as §1

SpBzz1-D2 = biological target: SpBzz1-D2
Outline: as §1

SpCyk3 = biological target: SpCyk3
Outline: as §1

SpHof1 = biological target: SpHof1
Outline: as §1

SpHof1-2 = biological target: SpHof1-2
Outline: as §1

SpHof1-3 = biological target: SpHof1-3
Outline: as §1

SpHse1 = biological target: SpHse1
Outline: as §1

SpLsb1 = biological target: SpLsb1
Outline: as §1

SpLsb4 = biological target: SpLsb4
Outline: as §1

SpMyo1 = biological target: SpMyo1
Outline: as §1

SpNbp2 = biological target: SpNbp2
Outline: as §1

SpPex13 = biological target: SpPex13
Outline: as §1

SpRvs167 = biological target: SpRvs167
Outline: as §1

SpSla1-D1-D2 = biological target: SpSla1-D1-D2
Outline: as §1

SpSla1-D3 = biological target: SpSla1-D3
Outline: as §1

B1: unnamed (peptide)
chain: FLIKFTPKFPQSIDH
SPOT peptide array binding signal intensity (AgAbp1): 11 | SPOT peptide array binding signal intensity (AgBbc1): 89.8 | SPOT peptide array binding signal intensity (AgBem1-D1): 681 | SPOT peptide array binding signal intensity (AgBzz1-D1): 120 | SPOT peptide array binding signal intensity (AgBzz1-D2): 229 | SPOT peptide array binding signal intensity (AgCyk3): 165 | SPOT peptide array binding signal intensity (AgFus1): 1690 | SPOT peptide array binding signal intensity (AgHof1): 45 | SPOT peptide array binding signal intensity (AgHse1): 1660 | SPOT peptide array binding signal intensity (AgLsb1): 2.5 | SPOT peptide array binding signal intensity (AgLsb4): 1180 | SPOT peptide array binding signal intensity (AgMyo5): 1.5 | SPOT peptide array binding signal intensity (AgNbp2): 669 | SPOT peptide array binding signal intensity (AgRvs167): 15 | SPOT peptide array binding signal intensity (AgSho1): 814 | SPOT peptide array binding signal intensity (AgSla1-D1-D2): 524 | SPOT peptide array binding signal intensity (AgSla1-D3): 33.8 | SPOT peptide array binding signal intensity (CaAbp1-D1): 172 | SPOT peptide array binding signal intensity (CaAbp1-D2): 120 | SPOT peptide array binding signal intensity (CaBbc1): 75 | SPOT peptide array binding signal intensity (CaBem1-D1): 103 | SPOT peptide array binding signal intensity (CaBzz1-D1): 819 | SPOT peptide array binding signal intensity (CaBzz1-D2): 281 | SPOT peptide array binding signal intensity (CaCyk3): 136 | SPOT peptide array binding signal intensity (CaFus1): 3550 | SPOT peptide array binding signal intensity (CaHof1): 6.5 | SPOT peptide array binding signal intensity (CaHse1): 588 | SPOT peptide array binding signal intensity (CaLsb1): 10 | SPOT peptide array binding signal intensity (CaLsb4): 299 | SPOT peptide array binding signal intensity (CaMyo5): 94 | SPOT peptide array binding signal intensity (CaNbp2): 1020 | SPOT peptide array binding signal intensity (CaRvs167): 651 | SPOT peptide array binding signal intensity (CaRvs167-3): 2160 | SPOT peptide array binding signal intensity (CaSho1): 2110 | SPOT peptide array binding signal intensity (CaSla1-D1-D2): 43 | SPOT peptide array binding signal intensity (CaSla1-D3): 585 | SPOT peptide array binding signal intensity (ScAbp1): 7 | SPOT peptide array binding signal intensity (ScBbc1): 5.5 | SPOT peptide array binding signal intensity (ScBem1-D1): 47.5 | SPOT peptide array binding signal intensity (ScBzz1-D1): 224 | SPOT peptide array binding signal intensity (ScBzz1-D2): 611 | SPOT peptide array binding signal intensity (ScCyk3): 145 | SPOT peptide array binding signal intensity (ScFus1): 1850 | SPOT peptide array binding signal intensity (ScHof1): 3.25 | SPOT peptide array binding signal intensity (ScHse1): 2710 | SPOT peptide array binding signal intensity (ScLsb1): 1 | SPOT peptide array binding signal intensity (ScLsb2): 9 | SPOT peptide array binding signal intensity (ScLsb3): 706 | SPOT peptide array binding signal intensity (ScLsb4): 80 | SPOT peptide array binding signal intensity (ScMyo3): 15.5 | SPOT peptide array binding signal intensity (ScMyo5): 14 | SPOT peptide array binding signal intensity (ScNbp2): 715 | SPOT peptide array binding signal intensity (ScPex13): 86.5 | SPOT peptide array binding signal intensity (ScRvs167): 47 | SPOT peptide array binding signal intensity (ScSho1): 2000 | SPOT peptide array binding signal intensity (ScSla1-D1-D2): 322 | SPOT peptide array binding signal intensity (ScSla1-D3): 232 | SPOT peptide array binding signal intensity (SpAbp1-D1): 50.5 | SPOT peptide array binding signal intensity (SpBbc1): 27 | SPOT peptide array binding signal intensity (SpBzz1-D1): 1440 | SPOT peptide array binding signal intensity (SpBzz1-D2): 17.8 | SPOT peptide array binding signal intensity (SpCyk3): 48.5 | SPOT peptide array binding signal intensity (SpHof1): 662 | SPOT peptide array binding signal intensity (SpHof1-2): 126 | SPOT peptide array binding signal intensity (SpHof1-3): 1580 | SPOT peptide array binding signal intensity (SpHse1): 1950 | SPOT peptide array binding signal intensity (SpLsb1): 11.5 | SPOT peptide array binding signal intensity (SpLsb4): 610 | SPOT peptide array binding signal intensity (SpMyo1): 75 | SPOT peptide array binding signal intensity (SpNbp2): 1010 | SPOT peptide array binding signal intensity (SpPex13): 309 | SPOT peptide array binding signal intensity (SpRvs167): 49.8 | SPOT peptide array binding signal intensity (SpSla1-D1-D2): 4 | SPOT peptide array binding signal intensity (SpSla1-D3): 172
